# Values joined by “and” are separate entries in the source; they are usually repeats but may differ in a detail not shown here. Identical values can stand only once.
# Key:
# [1] = target: Bromodomain-containing protein 4 (Homo sapiens) (UniProt O60885); details: Compound concentration 20.0 uM, Protein concentration 2.0 uM, Result type QC Liability
# [2] = target: T1, Transcription intermediary factor 1-alpha (Homo sapiens) (UniProt O15164); details: Compound concentration 20.0 uM, Protein concentration 2.0 uM, Result type QC Liability
# T1 sequence (whole entry): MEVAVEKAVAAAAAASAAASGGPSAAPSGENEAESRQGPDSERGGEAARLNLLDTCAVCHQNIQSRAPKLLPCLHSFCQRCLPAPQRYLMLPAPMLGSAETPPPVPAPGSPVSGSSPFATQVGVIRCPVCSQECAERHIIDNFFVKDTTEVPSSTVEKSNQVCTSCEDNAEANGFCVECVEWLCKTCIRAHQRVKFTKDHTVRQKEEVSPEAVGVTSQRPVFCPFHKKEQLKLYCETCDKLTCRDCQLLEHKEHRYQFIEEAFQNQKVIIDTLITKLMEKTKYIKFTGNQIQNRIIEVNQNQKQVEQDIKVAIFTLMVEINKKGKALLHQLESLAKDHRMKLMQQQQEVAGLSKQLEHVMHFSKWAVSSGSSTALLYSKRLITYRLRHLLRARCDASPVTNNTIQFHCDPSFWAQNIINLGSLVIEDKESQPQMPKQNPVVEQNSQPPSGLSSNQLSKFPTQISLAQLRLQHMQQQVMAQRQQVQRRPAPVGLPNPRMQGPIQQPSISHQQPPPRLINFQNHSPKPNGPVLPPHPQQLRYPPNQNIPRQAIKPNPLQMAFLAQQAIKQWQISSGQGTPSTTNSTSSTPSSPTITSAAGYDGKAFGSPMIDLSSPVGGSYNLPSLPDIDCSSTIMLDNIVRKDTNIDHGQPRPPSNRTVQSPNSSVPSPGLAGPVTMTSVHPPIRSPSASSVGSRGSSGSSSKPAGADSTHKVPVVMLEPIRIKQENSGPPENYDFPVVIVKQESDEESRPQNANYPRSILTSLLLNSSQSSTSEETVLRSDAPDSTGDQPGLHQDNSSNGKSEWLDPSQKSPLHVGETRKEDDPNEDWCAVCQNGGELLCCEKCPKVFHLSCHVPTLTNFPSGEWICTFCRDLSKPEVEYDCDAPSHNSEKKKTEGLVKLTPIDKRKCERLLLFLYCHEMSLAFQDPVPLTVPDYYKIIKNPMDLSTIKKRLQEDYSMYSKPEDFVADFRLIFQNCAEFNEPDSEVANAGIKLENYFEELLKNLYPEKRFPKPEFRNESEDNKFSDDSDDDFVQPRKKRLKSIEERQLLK
compound,measurement,setting,value
CN1CCCN(C(=O)c2cccc(-c3ccc(/C=C4/C(=O)Nc5ccc(Cl)cc54)o3)c2)CC1,ΔTm,[1],-4.14 °C
same,ΔTm,[2],-5.43 °C
Cc1ccc(NS(=O)(=O)c2ccc3c(c2)C2C=CCC2C(c2ccc(C(=O)O)cc2)N3)cc1C (configuration not stated),ΔTm,[1],-2.09 °C
same,ΔTm,[2],-2.63 °C
CC[C@@H](C(=O)OC)n1c(=O)c2ccccc2n(Cc2cn(C)c3cccc(C)c23)c1=O,ΔTm,[1],1.22 °C
same,ΔTm,[2],0.71 °C
CN1C(=O)Cc2ccc(-c3ccc(C[C@@H](C#N)NC(=O)[C@@H]4N[C@H]5CC[C@@H]4C5)c(F)c3)cc21,ΔTm,[1],-1.1 °C
same,ΔTm,[2],0.19 °C
Cc1cc(-c2ccnc(Nc3cnn(C)c3)n2)ccc1CNC(=O)N1CC(OC(C)C)C1,ΔTm,[1],-2.36 °C
same,ΔTm,[2],0.22 °C
CN1CCN(c2ccnc(NCCc3ccccc3)n2)CC1,ΔTm,[1],-0.31 °C
same,ΔTm,[2],-0.99 °C
Cc1cn([C@H](C)CC#N)c(=O)c2cc(Cn3nc(C(F)F)cc3Cl)nn12,ΔTm,[1],-1.08 °C
same,ΔTm,[2],-1.23 °C
COc1cc(-c2cncc(-c3ccc(N4CCN(C(C)C)CC4)cc3)c2C)cc(F)c1C(N)=O,ΔTm,[1],-2.5 °C
same,ΔTm,[2],-3.06 °C
CN1CCC(F)(Cn2cnc(-c3ccc(F)cn3)c2-c2ccnc3[nH]ccc23)CC1,ΔTm,[1],-2.6 °C
same,ΔTm,[2],-2.99 °C
C/C(=C\C(=O)Nc1ccccc1C(=O)O)c1ccc2ccccc2c1,ΔTm,[1],-0.82 °C
same,ΔTm,[2],0.61 °C
COc1cc2c(cc1CC=C(C)C)C(=O)C[C@@H](c1ccc(O)cc1)O2,ΔTm,[1],0.4 °C
same,ΔTm,[2],0.63 °C
COC[C@@H](C)N[C@H]1CC[C@H](Nc2cc(-c3cccc(NCC4(C#N)CCOCC4)n3)c(Cl)cn2)CC1,ΔTm,[1],-0.6 °C
same,ΔTm,[2],-3.05 °C
CCCCNc1ncc2c(-c3ccc(CN4CCN(C)CC4)cc3)cn([C@H]3CC[C@H](O)CC3)c2n1,ΔTm,[1],-3.24 °C
same,ΔTm,[2],-0.35 °C
CN(C)c1ccc(-c2cc3ncccc3c(OCCCCO)n2)cc1,ΔTm,[1],-2.64 °C
same,ΔTm,[2],-3.64 °C
O=C(Nc1ccc(Cl)c(-c2ccccn2)c1)c1cccc(COc2ccc(Br)cc2CNCCO)c1,ΔTm,[1],-1.21 °C
same,ΔTm,[2],-0.08 °C
CC(=O)Nc1c(F)cc(C(=O)N[C@H]2CC[C@H](O)CC2)cc1O[C@@H](C)c1ccccc1,ΔTm,[1],-1.18 °C
same,ΔTm,[2],-0.63 °C
O=C(Nc1ccc(C(O)(C(F)(F)F)C(F)(F)F)cc1)c1ccc(C(F)(F)F)cc1,ΔTm,[1],-1.03 °C
same,ΔTm,[2],-0.53 °C
CC(C)NC(=O)[C@H]1CCC[C@H]1Nc1nc(Nc2ccc(C(=O)N(C)C3CCN(C)CC3)cc2)ncc1Cl,ΔTm,[1],-1.48 °C and -0.92 °C
same,ΔTm,[2],0.3 °C and -2.89 °C
O=C(Nc1ccc(N2CCC(C(=O)N3CCOCC3)CC2)cc1)c1cnc(Oc2ccccc2)nc1,ΔTm,[1],-0.8 °C
same,ΔTm,[2],-0.59 °C
CCN1C(=O)/C(=C(\NC2CCN(C)CC2)c2ccc3c(c2)OCO3)c2cc(C(C)=O)ccc21,ΔTm,[1],-12 °C
same,ΔTm,[2],0.3 °C
N=C(N)Nc1cc(C2CCNCC2)cc(C(F)(F)F)c1,ΔTm,[1],-0.1 °C
same,ΔTm,[2],0.35 °C
CCN(C)C(=O)c1ccc2c(c1)NC(=O)/C2=C(\NC1CCN(C)CC1)c1ccccc1,ΔTm,[1],0.55 °C
same,ΔTm,[2],0.21 °C
C[S+](C)[O-],ΔTm,[1],0 °C (2×) and -2.05 °C
same,ΔTm,[2],0 °C (2×) and -2.19 °C
CNS(=O)(=O)c1ccc(N(C)C)c(Nc2ncnc3cc(OC)c(OC)cc23)c1,ΔTm,[1],-3.63 °C
same,ΔTm,[2],-2.8 °C
CCS(=O)(=O)c1ccc(OC)c(Nc2ncc(-c3cccc(F)c3)o2)c1,ΔTm,[1],-2.4 °C
same,ΔTm,[2],-1.42 °C
C1=Cc2ccccc2C(=C2CCN(CCCCc3nnn[nH]3)CC2)c2ccccc21,ΔTm,[1],-12.7 °C
same,ΔTm,[2],-0.3 °C
CCOC(=O)CS(=O)(=O)c1ccc([C@@H](CO)NC(=O)c2cc3c(Cl)c(Cl)c(C)cc3n2C)cc1,ΔTm,[1],-3.35 °C
same,ΔTm,[2],-0.06 °C
CC(C)(O)c1coc(S(=O)(=O)NC(=O)Nc2c3c(cc4c2CCC4)CCC3)c1,ΔTm,[1],-0.92 °C
same,ΔTm,[2],-0.55 °C
CNc1oc(-c2cccc3ccccc23)nc1C#N,ΔTm,[1],-3.26 °C
same,ΔTm,[2],-0.7 °C
Cc1nc(Nc2cnn(C3CCNCC3)c2)nc2c1N(C)C(=O)c1cc3ccccc3cc1N2C,ΔTm,[1],-2.15 °C
same,ΔTm,[2],-2.83 °C
Cc1cc(Cn2c(N3CC4(CNC4)C3)nc3c(N4CCN(C)CC4)cc(Cl)cc32)cc(C)c1F,ΔTm,[1],-1.49 °C
same,ΔTm,[2],-0.77 °C
CCc1ccccc1C(=O)Nc1n[nH]c2c(C)c(F)c(C3C(C#N)=C(C)N(C)C(C)=C3C#N)cc12,ΔTm,[1],-3.05 °C
same,ΔTm,[2],-0.71 °C
Cc1cc2c(-c3ccco3)cnc(N[C@@H]3CCN(C)C[C@H]3C(=O)NC3CCCCC3)c2[nH]c1=O,ΔTm,[1],13.3 °C
same,ΔTm,[2],-4.37 °C
CCn1ccc(Nc2ncc3c(n2)-c2c(nn(C)c2-c2ccc(-c4cnn(C)c4)cc2Cl)CC3)n1,ΔTm,[1],-1.73 °C
same,ΔTm,[2],-2.64 °C
O[C@]1(C(F)(F)F)CCCC[C@H]1Nc1ccc(F)cc1,ΔTm,[1],-1.92 °C
same,ΔTm,[2],-2.51 °C
NS(=O)(=O)c1ccc(Nc2nc(OCC3CCCCC3)c3nc[nH]c3n2)cc1,ΔTm,[1],0.59 °C
same,ΔTm,[2],-0.84 °C
